High-throughput results as filed in PubChem.
LDHA inh – qHTS assay for inhibitors of human lactate dehydrogenase. L-lactate dehydrogenase A chain (Homo sapiens), P00338. purified LDHA, NADH/diaphorase-resazurin fluorescence; hits give low values. activity change, % (values are at about 110 or 230 µM). 0.15% of 480,000 active; in the data active = activity change below about -30%; inconclusive = mostly about -25% to -30%
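Remaining NADH was detected by diaphorase (0.133 mg/mL) converting 37 µM resazurin to fluorescent resorufin, read at 0 and 20 minutes. The preceding 5-minute room-temperature reaction used 2 nM LDHA, 0.2 mM sodium pyruvate and 0.06 mM NADH at pH 7.4.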
IL1B secr inh – qHTS for Inhibitors of Inflammasome Signaling: IL-1-beta AlphaLISA Primary Screen | THP-1 LPS/ATP IL-1B secretion, AlphaLISA, 16 h; hits give low values | activity change, % at 57.5 µM | 4.7% of 360,000 active; in the data active = activity change below about -50%; inconclusive = mostly about -30% to -49%
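Secreted IL-1B measured by AlphaLISA bead assay after 16 h compound exposure of THP-1 cells; compounds (final up to 57.5 uM) added 1 h before LPS (250 ng/mL) and ATP (1.25 mM) stimulation; lower signal means less secretion.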
VP16 counter – VP16 counterscreen qHTS for inhibitors of ROR gamma transcriptional activity. Drosophila S2 Gal4-VP16 UAS-luciferase, luminescence, 20 h. Potency, µM (highest dose often 53.6 µM), usual class: inhibitors. 3.5% of 310,000 active. AID 2546, 2010;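 note: Gal4-VP16 expression switched on by copper sulfate through the metallothionein promoter; nearly all actives have a fitted effect of over 50% in size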
DT40 TDP1 CPT – qHTS for Inhibitors of human tyrosyl-DNA phosphodiesterase 1 (TDP1): qHTS in cells in presence of CPT. chicken DT40 Tdp1-/-;hTDP1 cells + 20 nM CPT, ATP luminescence, 48 h. Potency, µM (doses to about 46.2 µM), hits mostly inhibitors. 12% of 420,000 active; note: nearly all actives have a fitted effect of over 55% in size
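Chicken DT40 Tdp1-/- cells complemented with human TDP1, 400 cells/well, exposed to compounds plus 20 nM camptothecin for at least 48 h at 37 C; viability read as ATP content by CellTiter-Glo luminescence.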
RORg inh – qHTS for inhibitors of ROR gamma transcriptional activity; Nuclear receptor ROR-gamma (Mus musculus), P51450; Drosophila S2 Gal4-RORgamma UAS-luciferase reporter, 20 h; Potency, µM (series often up to 53.6 µM), actives largely listed as inhibitors; 5.4% of 310,000 active; note: nearly all actives have a fitted effect of over 60% in size
Target sequence (P51450 whole entry, looked up, the tested form may be a part): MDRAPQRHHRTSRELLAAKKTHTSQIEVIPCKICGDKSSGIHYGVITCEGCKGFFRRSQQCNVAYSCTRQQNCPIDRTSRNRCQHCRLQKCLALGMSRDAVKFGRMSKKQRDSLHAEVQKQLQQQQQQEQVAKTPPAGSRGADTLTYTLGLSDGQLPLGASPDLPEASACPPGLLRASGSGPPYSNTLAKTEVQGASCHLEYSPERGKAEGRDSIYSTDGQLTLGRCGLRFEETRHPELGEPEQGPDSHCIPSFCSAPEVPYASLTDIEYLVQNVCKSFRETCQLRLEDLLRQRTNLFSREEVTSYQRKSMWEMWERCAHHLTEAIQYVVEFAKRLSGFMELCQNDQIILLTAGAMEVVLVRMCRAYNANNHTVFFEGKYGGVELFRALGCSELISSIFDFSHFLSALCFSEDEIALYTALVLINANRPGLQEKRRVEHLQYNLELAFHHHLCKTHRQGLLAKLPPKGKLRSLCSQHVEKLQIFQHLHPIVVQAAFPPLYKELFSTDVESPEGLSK
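ROR gamma transcriptional activity was tracked as Gal4-UAS luciferase output in stably transfected Drosophila Schneider cells, with compound added 1 hr before 700 uM copper sulfate induction and a 20 hr ambient-temperature incubation.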
TDP1 cell noCPT – qHTS for Inhibitors of human tyrosyl-DNA phosphodiesterase 1 (TDP1): qHTS in cells in absence of CPT. AID 686978, 2013. Potency, µM (doses to about 46.2 µM), actives largely listed as inhibitors. DT40 Tdp1-/- hTDP1 cells, no CPT, ATP luminescence, 48 h. 15% of 420,000 active; note: nearly all actives have a fitted effect of over 55% in size
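Chicken DT40 Tdp1-/- cells stably complemented with human TDP1 were seeded at 400 cells/well with DMSO in place of 20 nM camptothecin. After compound pinning, cells grew at least 48 hr at 37 °C; viability read by CellTiter-Glo luminescence.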
Numbers stand for hits; – = inactive; ? = inconclusive; · = no result given; [ ] = another dose, or the depositor's remark. Shown are actives, neighbours in structure and some others; about 18% of the full set was active somewhere. Unless noted, calls come from the whole dose curve; as a rule, active = well fitted curve in the direction sought with a large enough effect; inconclusive = small, poorly fitted or top-dose-only effect, or another doubt; inactive = no such curve, though single readings can be large; an effect the other way counts as inactive or inconclusive.

SMILES	LDHA inh	IL1B secr inh	VP16 counter	DT40 TDP1 CPT	RORg inh	TDP1 cell noCPT
COc1ccc2[nH]c3c(c(=O)c2c1)CCCC3	–	–	·	?	·	–
COc1ccc(C(=O)C[n+]2ccc3c(c2)nc(-c2ccccc2)n3C)cc1	–	–	–	11.6µM	–	8.2µM
O=C(NCc1ccccc1)C(=O)Nc1c2c(nn1-c1ccc(F)cc1)CSC2	–	·	·	?	·	16.4µM
COc1cc(OC)c(/C=N/NC(N)=S)cc1Br	–	–	?	?	8.9µM	?
CCN(CC)CCCNC(=O)c1cc(Nc2ccc(OC)cc2OC)nc2ccccc12	–	–	–	?	–	?
CCOc1ccc(CCN2C(=S)N([C@@H](CC(C)C)CN3CCCC3CN3C(=S)NC[C@@H]3Cc3ccccc3)C[C@@H]2CC(C)C)cc1 (some centres not stated)	–	–	·	?	·	16.4µM
Cc1cc(C)c(C)c(S(=O)(=O)Nc2ccc(N)c([N+](=O)[O-])c2)c1C	–	·	·	·	·	·
Cc1ccc(S(=O)(=O)NC2CC2)cc1C(=O)Nc1ccccc1C(C)C	–	·	·	·	·	·
CCCn1nnnc1NC(=O)c1cc(Br)ccc1OC	–	–	5.6µM	–	3.2µM	–
CCOC(=O)C1CN(S(C)(=O)=O)c2cc(CC(=O)OC)ccc2O1 (configuration not stated)	–	-101.4	–	–	–	–
O=C(CSc1nnc(-c2ccc(Cl)cc2)n1Cc1ccco1)N1CCCC1	–	·	·	·	·	·
Cc1cccc(N2CCN(C(=O)COc3ccc4c(C)cc(=O)oc4c3C)CC2)c1C	–	?	–	13µM	–	15µM
Cn1cnc2c1c(=O)n(CC(=O)NCc1ccccc1OC(F)F)c(=O)n2C	–	·	·	·	·	·
O=[N+]([O-])c1ccc(N2CCC(=NOCc3ccc(Cl)cc3)CC2)cc1	–	?	?	21µM	–	10µM
CC(C)(C)OC(=O)C(C)(C(=O)OC(C)(C)C)c1nc(C(C)(C(=O)OC(C)(C)C)C(=O)OC(C)(C)C)nc(C(C)(C(=O)OC(C)(C)C)C(=O)OC(C)(C)C)n1	–	·	·	·	·	·
COc1cccc(C(=O)NNC(=O)C(=O)Nc2ccc(OC)cc2OC)c1	–	–	–	?	14µM	?
COC(=O)C(C)Oc1ccc2c(=O)c(Oc3ccccc3Br)coc2c1 (configuration not stated)	–	·	·	·	·	·
COC(=O)C1=CN(c2ccc(Oc3ccccc3)cc2)C(N)=C(C#N)C1c1cccc(OC)c1OC (configuration not stated)	–	–	·	14.6µM	·	13µM
CC(C)CC(=NNC(=O)c1ccncc1)c1cc(Cl)ccc1O	–	–	·	3.7µM	·	2.6µM
COC(=O)c1c(C)[nH]c(-c2ccc(OC)cc2F)c1C1C(=O)Nc2ccccc21 (configuration not stated)	–	·	·	·	·	·
CC1CC(C)CN(S(=O)(=O)c2ccc(C(=O)Nc3sccc3C(N)=O)cc2)C1 (configuration not stated)	–	–	?	18.4µM	–	20.6µM
Cc1cc(C)n(-c2nc3ccccc3nc2Nc2cccc(Cl)c2)n1	–	·	·	·	·	·
O=C(Nc1cccc(S(=O)(=O)N2CCCCCC2)c1)C1CCN(C(=O)c2ccc(Cl)cc2)CC1	–	?	·	18µM	·	?
COc1ccccc1CNC(=O)Nc1nc(C(N)CCc2ccccc2)cs1 (configuration not stated)	–	?	·	18.4µM	·	18.4µM
CCCNc1nc2ccccc2nc1C(=O)Nc1cccc(Cl)c1	–	·	·	·	·	·
SMILES	LDHA inh	IL1B secr inh	VP16 counter	DT40 TDP1 CPT	RORg inh	TDP1 cell noCPT
C=CCN(C(=O)CSC1=NC(=O)CN1C(C)=O)c1nc(C)c(-c2ccccc2)s1	–	-89	?	?	13µM	18µM
COc1ccc(Cl)cc1NC(=O)c1ncoc1-c1ccco1	–	·	·	·	·	·
Cc1ccc2c(CC(=O)NC3CCCCCC3)coc2c1	–	·	·	·	·	·
CC(C)(C)c1ccc(CC(=O)N2CCC2(C)C(=O)NCc2ccc3c(c2)OCO3)cc1 (configuration not stated)	–	–	·	?	·	?
Cc1cccc(C(=O)NCc2nc(-c3cccc(NC(=O)c4ccoc4C)c3)oc2C)n1	·	·	·	–[9.04 µM]	·	13µM
COc1ccc(NC(C)=O)cc1NC(=O)CSc1nc2ncccc2[nH]1	–	–	–	13µM	–[10 µM]	18.4µM
COc1ccc(CNC(=O)c2sc3nc4n(c(=O)c3c2C)CCCC4)cc1	–	·	·	?	·	?
Cc1ccc(C(=O)NC2CCCc3ccccc32)s1 (configuration not stated)	–	·	·	·	·	·
CC(C)CCn1c(N2CCN(CC(N)=O)CC2)nc2c1c(=O)[nH]c(=O)n2C	–	·	·	·	·	·
COc1ccc(-c2cc(C(F)(F)F)n3nc(C(=O)N4CCCCC4)cc3n2)cc1OC	–	?	–	18.4µM	–	18.4µM
Cc1ccccc1CNC(=O)c1oc2c(c1C)-c1nn(Cc3ccc(Cl)cc3)cc1CC2	–	·	·	?	·	16.4µM
CSc1ccc(NC(=O)Nc2ccccc2C(N)=O)cc1	–	–	–	13µM	–	?
CCCCNC(=O)c1ccc2nc(-c3cccs3)c(-c3cccs3)nc2c1	–	·	·	?	·	20µM
COc1ccc(/C=C2\SC(=S)N(CCC(=O)N3CCOCC3)C2=O)cc1	–	-66.5	–	?	–	?
Cc1ccc(CSc2nnc(SCC(=O)N/N=C/C=C/c3ccccc3[N+](=O)[O-])s2)cc1	–	–	?	?	11µM	?
Cc1nnc2nc(-c3ccccc3)nc(-c3ccccc3)n12	–	–	–	?	–	14.6µM
CCc1cc(SC#N)ccc1N	–	-102	?	–	?	?
Cc1ccc(-n2nc3c(c2NC(=O)c2c(-c4ccccc4Cl)noc2C)CSC3)cc1	–	–	–	26µM	–	?
Cc1cc(C)cc(NC(=O)C(Sc2nnnn2C2CCCC2)c2ccccc2)c1 (configuration not stated)	–	·	·	·	·	·
C[C@@H]1COC(=O)[C@@H](Cc2ccc(F)cc2)C/C=C\C[C@H](CC(=O)N(CCO)Cc2ccccc2)C(=O)N1	–	–	·	?	·	?
CNc1c(NS(=O)(=O)c2c(C)noc2C)c(=O)oc2ccccc12	–	·	·	·	·	·
COc1cc(CC(=O)OC(C)c2ccc(F)cc2)cc(OC)c1OC (configuration not stated)	–	·	·	·	·	·
CCc1noc(C(C)N2CCC(c3ccnn3CCO)CC2)n1 (configuration not stated)	–	·	·	·	·	·
CS(=O)(=O)N1CCc2cc(C(=O)N3CCN(c4ccc(F)cc4)CC3)ccc21	–	–	–	?	–	21µM
CCOc1ccccc1C(=O)N(Cc1c(F)cccc1Cl)c1ccccn1	–	·	·	·	·	·
SMILES	LDHA inh	IL1B secr inh	VP16 counter	DT40 TDP1 CPT	RORg inh	TDP1 cell noCPT
CCOC(=O)C(C(C)=O)C(c1ccccc1)C(C(C)=O)C(=O)OCC (configuration not stated)	–	·	·	·	·	·
Cc1ccc(NC(=O)CSc2nc3ccc(NC(=O)CCc4ccccc4)cc3s2)cc1	–	·	·	?	·	?
Cc1ccc2c(=O)cc(C(=O)N(Cc3ccc(Cl)cc3)Cc3ccco3)oc2c1	–	·	·	·	·	·
CCCCn1c(=O)[nH]c(=O)c2c1nc(CSc1nnc(-c3ccco3)n1C1CCCCC1)n2CC	–	·	·	·	·	·
COc1ccc(OC)c(CCNC(=O)c2cnn(-c3ccccc3)c2-n2cccc2)c1	–	·	·	23.1µM	·	1.84µM
COC1CCN(Cc2cn(Cc3ccccc3)nc2-c2cc3ccccc3o2)CC1	–	?	–	?	–	26µM
